Calls of active or inactive are those of the source. Rule for the calls: active = hit-call score of the fitted dose curve at least 0.9, where 1 is the maximum; inactive = score below 0.9.
read-out: Apoptosis regulator Bcl-2 (Homo sapiens) (UniProt P10415); assay: LTEA_HepaRG_BCL2: Life Technologies and Expression Analysis (LTEA) Assay for Bcl-2 gene using HepaRG (AID 2283475); settings: mRNA level, 48 h; actives raise or lower the signal;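 note: BCL2 transcript by TaqMan qRT-PCR normalised to ACTB GAPDH and POLR2A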
Protocol: LTEA_HepaRG is a cell based, multiplexed-readout assay that uses HepaRG, a human liver cell line, with measurements taken at 48 hours after chemical dosing on a 96-well plate.LTEA_HepaRG_BCL2 is one of 102 assay component(s) measured in the LTEA HepaRG cell culture assay. It is a marker of Cell proliferation, survival, death.Data from the assay component LTEA_HepaRG_BCL2 was analyzed into 1 endpoint. This assay endpoint, LTEA_HepaRG_BCL2, was analyzed with bidirectional fitting relative to DMSO as the negative control and baseline of activity. Using a type of inducible reporter, measures of mRNA induction for gain or loss-of-signal activity can be used to understand regulation of transcription factor activity. To generalize the intended target to other relatable targets, this assay endpoint is annotated to the cell cycle intended target family, where the subfamily is Cell proliferation, survival, death.
A total of 1060 chemcials from the ToxCast library were tested in eight-point concentration-response experiments. Cell culture and cytotoxicity assays were conducted at Thermo Fisher Scientific's Custom Services facility (Madison, WI). A single lot of human HepaRG cells (Thermo Fisher Scientific, Frederick, MD) was used for the cell culture experiments. 96-well format collagen type I coated plates of human HepaRG cells were prepared using established methods. Briefly, cryopreserved HepaRG cells were thawed, plated at a density of approximately 100,000 cells/well in HepaRG Thaw, Plate, and General Purpose media (HPRG770, Thermo Fisher Scientific), and incubated for 48 hours. 0.5% DMSO was selected as vehicle control to balance the requisite need of DMSO in HepaRG cultures to maintain differentiation (for example, baseline metabolism, proportions of hepatocytes vs. cholangiocytes), while enabling further hepatic receptor pathway activation (for example, PXR and CAR) in response to chemical exposure. 48 hours after plating, the culture medium was replaced with HepaRG Serum-Free Incudtion Media. Cells were exposed to each test chemical in duplicate and maintained in CO2 incubators for another 48 hours. Chemical plates were thawed to room temperature and 200x concentrations of treatment groups were prepared. 8-point conentration-reponse curves were made with the highest exposure at 100 uM, followed by half-log dilutions, all in 0.5% DMSO. Each test plate contained variouse controls, induction positive controls (1mM phenobarbital), cytotoxicity positive controls ([…] aflatoxin B1), vehicle controls (0.5% DMSO), and total lysis controls (0.5% DMSO). Cell morphology images were taken using an Essen IncuCyte FLR automated microscope, with six 96-well plates imaged in about 24 minutes. Images were captured and exported and JPEG files. Spent culture media was transfered to black-well plates for the LDH assay, and remaining media was sorted at -80 C for later use. Cells were treated with RLT buffer and frozen until shipped for gene expression analysis. Total RNA was isolated from the cell suspension in 75 uL of Buffer RLT (Qiagen, Germantown, MD 20874) by Quintiles/Expression Analysis (Durham, NC) using a custom isolation procedure. Total RNA from each plate well was transferred to a preamplification plate. Fluidigm's 96.96 Dynamic ArrayTM (Fluidigm, Amsterdam, the Netherlands) technology was used for gene expression analyses by quantitative reverse transcription polymerase chain reaction (qRT-PCR, performed by Quintiles/Expression Analysis, Durham, NC)89. Standard TaqManTM Assays (Applied Biosystems/ThermoFisher Scientific, Foster City, CA) were used to assess the expression of 93 genes selected based on their selectivity and sensitivity to important hepatic receptors known to be modulated by environmental chemicals; importance in human hepatocyte functionality; and hepatotoxicity. […]

Chain of Apoptosis regulator Bcl-2 (Homo sapiens) (P10415 whole entry, looked up): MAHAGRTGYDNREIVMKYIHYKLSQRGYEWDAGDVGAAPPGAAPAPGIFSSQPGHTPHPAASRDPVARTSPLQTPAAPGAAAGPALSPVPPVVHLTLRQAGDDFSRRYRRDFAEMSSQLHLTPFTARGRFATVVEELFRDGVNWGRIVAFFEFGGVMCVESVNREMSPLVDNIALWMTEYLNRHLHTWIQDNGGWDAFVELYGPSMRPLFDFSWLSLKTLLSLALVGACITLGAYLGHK

SMILES | outcome | AC50
Clc1nc(Cl)nc(Nc2ccccc2Cl)n1 | inactive | 
Cc1c(COC(=O)[C@@H]2[C@H](/C=C(\Cl)C(F)(F)F)C2(C)C)cccc1-c1ccccc1 | inactive | 
CC1(C)CCC(=Cc2ccc(Cl)cc2)C1(O)Cn1cncn1 (stereo not given) | inactive | 
O=c1n(Cl)c(=O)n(Cl)c(=O)n1Cl | inactive | 
CC(C)(C)C(=O)C(Oc1ccc(Cl)cc1)n1cncn1 (stereo not given) | inactive | 
O=C1C2CC=CCC2C(=O)N1SC(Cl)(Cl)Cl (stereo not given) | inactive | 
CC1(C)C(C=C(Cl)Cl)C1C(=O)OC(C#N)c1cccc(Oc2ccccc2)c1 (stereo not given) | inactive | 
CC(C)C1(C)N=C(c2ncccc2C(=O)O)NC1=O (stereo not given) | inactive | 
COc1ccc(-c2ccccc2)cc1NNC(=O)OC(C)C | inactive | 
Cc1cc(C)nc(Nc2ccccc2)n1 | inactive | 
CCN(CC)c1nc(C)cc(OP(=S)(OC)OC)n1 | inactive | 
N#Cc1c(Cl)cccc1Cl | inactive | 
O=C(O)c1c(Cl)ccc2cc(Cl)cnc12 | inactive | 
N#CN=C1SCCN1Cc1ccc(Cl)nc1 | inactive | 
CSC(=O)c1c(C(F)F)nc(C(F)(F)F)c(C(=O)SC)c1CC(C)C |  | 49.8 µM (active)
O=P(O)(O)CCCl | inactive | 
COCc1cnc(C2=NC(C)(C(C)C)C(=O)N2)c(C(=O)O)c1 (stereo not given) | inactive | 
Clc1cccc(C(Cl)(Cl)Cl)n1 | inactive | 
C=C(C)CN(CC)c1c([N+](=O)[O-])cc(C(F)(F)F)cc1[N+](=O)[O-] | inactive | 
CCOc1cc(C(C)(C)C)ccc1C1COC(c2c(F)cccc2F)=N1 (stereo not given) | inactive | 

SMILES | outcome | AC50
COP(=O)(OC)O/C(C)=C/C(=O)N(C)C | inactive | 
CC(C)NC(=O)N1CC(=O)N(c2cc(Cl)cc(Cl)c2)C1=O | inactive | 
CC(C)=CC1C(C(=O)OCc2coc(Cc3ccccc3)c2)C1(C)C (stereo not given) | inactive | 
CCOc1nc(F)cc2nc(S(=O)(=O)Nc3c(Cl)cccc3Cl)nn12 | inactive | 
CCC(C)n1c(=O)[nH]c(C)c(Br)c1=O (stereo not given) | inactive | 
C=CCOC(=O)C(C)(C)OC(=O)c1cc(-n2c(=O)cc(C(F)(F)F)n(C)c2=O)ccc1Cl | inactive | 
CC(C)Nc1nc(Cl)nc(NC(C)C)n1 | inactive | 
COCC(C)N(C(=O)CCl)c1c(C)csc1C (stereo not given) | inactive | 
CS(=O)(=O)c1cc(C(F)(F)F)ccc1C(=O)c1cnoc1C1CC1 | inactive | 
CC1(C)CON(Cc2ccccc2Cl)C1=O | inactive | 
CC(C)N1C(=O)c2ccccc2NS1(=O)=O | inactive | 
COC(=O)N(C(=O)N1CO[C@@]2(C(=O)OC)Cc3cc(Cl)ccc3C2=N1)c1ccc(OC(F)(F)F)cc1 | inactive | 
CC(C)N1C(=O)N(c2ccccc2)CSC1=NC(C)(C)C |  | 78.7 µM (active)
CN/C(=N\[N+](=O)[O-])NCc1cnc(Cl)s1 | inactive | 
CC(C)Oc1cccc(NC(=O)c2ccccc2C(F)(F)F)c1 | inactive | 
CNC(=O)N(C)c1nnc(C(C)(C)C)s1 | inactive | 
O=C(Nc1ccccc1-c1ccc(Cl)cc1)c1cccnc1Cl | inactive | 
COC(=O)NS(=O)(=O)c1ccc(N)cc1 | inactive | 
COC(=O)NC(=S)Nc1ccccc1NC(=S)NC(=O)OC | inactive | 
CCCCC(O)(Cn1cncn1)c1ccc(Cl)cc1Cl (stereo not given) |  | 59.5 µM (active)

From PubChem BioAssay (EPA / NIEHS)
